BAZ2B inh: inhibitors of human BAZ2B bromodomain; Q9UIF8; AID 504333; 4.4% of 360,000 active; Potency, µM (highest dose often 114 µM), inactives show at the top dose activity change, negative = inhibition, actives largely listed as inhibitors; AlphaScreen BAZ2B-H3K14Ac peptide displacement; also: potency is read from the fitted curve at half-maximal effect; % is scaled to controls: 0 for no effect and ±100 for the full control effect; nearly all actives have a fitted effect of over 60% in size
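AlphaScreen luminescence quantifies BAZ2B engagement of H3K14Ac peptide; the protein and biotinylated peptide are both at 50 nM final, buffer PBS pH 7.4 with 0.01% Tween-20, all steps at room temperature.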
PI5P4K alpha inh: blocks human PI5P4K alpha kinase activity; AID 652105; 1.2% of 330,000 active; P48426; PI5P4Kalpha enzyme, ADP-Glo luminescence, 60 min; hits give low values; max response, %; active = max response of -50% or lower; inconclusive = between -30% and -50%; inactive = -30% or higher; also: value at the top dose of about 77 µM; % is scaled to controls: 0 for no effect and ±100 for the full control effect
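ADP-Glo luminescence end-point read after a 60 min room-temperature kinase reaction of PI5P4Kalpha plus substrate, initiated with ATP at 5 microM final. Buffer: 0.038 M HEPES pH 7.4, EGTA, 0.1% CHAPS, 5% DMSO.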
HP1b chromo inh: HP1-beta chromodomain-methylated histone interaction inhibition; AlphaScreen HP1-beta / biotin-H3K9me3 peptide binding; Potency, µM (series often up to 114 µM), for the others: at the top dose activity change, negative = inhibition, actives largely listed as inhibitors; 0.56% of 390,000 active; also: potency is read from the fitted curve at half-maximal effect; nearly all actives have a fitted effect of over 70% in size
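HP1-beta protein (50 nM final) preincubated 30 min at room temperature with biotinylated H3(1-18)K9me3 peptide (50 nM) in PBS pH 7.4, 0.01% Tween-20, then compound added for 30 min. AlphaScreen streptavidin donor/nickel chelate acceptor beads (10 ug/mL final), 30 min dark, luminescence read.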
PLK1 PBD inh: blocks phosphopeptide binding to human PLK1 polo-box domain; P53350; Plk1 PBD binding of FITC phosphopeptide, fluorescence polarization; Potency, µM, without a hit: max response, negative = inhibition, usual class: inhibitors; 2.8% of 360,000 active; also: potency is read from the fitted curve at half-maximal effect; series mostly up to about 57 µM; % is scaled to controls: 0 for no effect and ±100 for the full control effect; nearly all actives have a fitted effect of over 65% in size
JMJD2A Tudor inh: inhibitors of human JMJD2A Tudor domain; O75164; AlphaScreen JMJD2A-Tudor / H3K4me3 peptide binding; AID 504339; Potency, µM (doses to about 114 µM), without a hit: at the highest dose activity change, negative = inhibition, usual class: inhibitors; 4.4% of 390,000 active; also: potency is read from the fitted curve at half-maximal effect; % is scaled to controls: 0 for no effect and ±100 for the full control effect; nearly all actives have a fitted effect of over 50% in size
G9a block: inhibitors of human histone lysine methyltransferase G9a; Q96KQ7; G9a H3K9 monomethylation, AlphaScreen, 2 h; Potency, µM (titrated, usually from 102 µM), without a hit: at the highest dose activity, negative = inhibition, usual class: inhibitors; 8.8% of 350,000 active; AID 504332; also: potency is read from the fitted curve at half-maximal effect; % is scaled to controls: 0 for no effect and ±100 for the full control effect; nearly all actives have a fitted effect of over 75% in size
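Compounds were preincubated with 20 nM G9a for 15 min, after which biotinylated H3K9 peptide (500 nM) and SAM (20 uM) started a 2 h room-temperature reaction. Monomethylated product was quantified by antibody-based AlphaScreen chemiluminescence.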
The depositor's hits bear a star; i = inactive; ? = inconclusive; . = no result given; [ ] = another dose, or the depositor's remark. A selection: hits, their analogues and other compounds. The true share with any hit is near 12%. Unless noted, calls follow the shape of the dose curve; as a rule, active = well fitted curve in the direction sought with a large enough effect; inconclusive = small, poorly fitted or top-dose-only effect, or another doubt; inactive = no such curve, though single readings can be large; an effect the other way counts as inactive or inconclusive.

SMILES	BAZ2B inh	PI5P4K alpha inh	HP1b chromo inh	PLK1 PBD inh	JMJD2A Tudor inh	G9a block
S=C1NC2(CCCCC2)Nc2ccccc21	?	-2	7%	-13%	-17%	45µM*
CCCCn1cnc2cc(NCc3ccccc3Cl)ccc21	35µM*	.	?	.	40µM*	14µM*
CCc1ccc(NC2=CC(=O)CC(c3ccco3)C2)cc1 (stereo not drawn)	?	.	8%	-2%	?	50µM*
O=S(=O)(c1ccc(F)cc1)c1nc(-c2ccco2)oc1Nc1ccc(F)cc1	?	3	7%	2%	-28%	50µM*
Cc1cccc(C(O)c2ncc(-c3ccccc3Cl)[nH]2)c1C (stereo not drawn)	.	8	.	-8%	.	.
COCCSc1ccccc1C(=O)Nc1cc(C)cc(C)c1	0%	-17	52%	-6%	1%	4.5µM*
COc1cc(NC(=S)NC(=O)c2ccccc2F)ccc1NC(=O)c1ccco1	1%	-9	?	-19%	?	7.9µM*
COc1ccccc1Nc1nc(NCCCN(C)C)nc(N)c1[N+](=O)[O-]	?	0	-15%	6%	?	50µM*
Oc1ccc2c(c1)c1ccccc1c1ncccc21	.	15	6%	3%	-10%	.
COCCNc1nc(NCc2ccccc2OC)c2sccc2n1	.	2	.	-5%	.	.
CCn1c2ccccc2c2cc(/C=N/n3c(-c4cc(C)[nH]n4)n[nH]c3=S)ccc21	-34%	-60*	-7%	-27%	?	2.5µM*
Cc1oc(C)c2c(=O)cc(-c3ccc4c(c3)OCO4)cc(OC(=O)c3cccc(Cl)c3)c12	-15%	.	17%	.	-34%	?
O=C(O)c1cccc(Sc2cc(Cl)ccc2C(=O)O)c1	56µM*	-22	23%	-22%	89µM*	-4%[0.501 µM]
O=C(O)CSc1nc(C(F)(F)F)cc(=O)n1-c1ccccc1	6%	0	25%	2%	-17%	51%[59 µM]
CC(=Nc1ccccc1)C1=C(O)CCCC1=O	4%	1	1%	-11%	25µM*	?
CCc1ccc(NC(=O)C2CCN(C(=O)N3CC(CC)Oc4ccccc43)CC2)cc1 (stereo not drawn)	?	.	11%	.	?	?
CC(C)[C@H](N)c1cn([C@@H](CO)C(=O)N2CCNCC2)nn1	?	-17	15%	-4%	-31%	27%[2.33 µM]
Cc1ccc(Nc2nc(-c3ccncc3)cs2)cc1	-3%	-3	9%	-17%	-9%	?
Cc1[nH][nH]c(=O)c1N=Nc1ccccc1C#N	?	.	.	.	.	45µM*
CCOc1ccc(CCNC(=O)CCc2c(C)nc3c(c(C)nn3-c3ccc(C)c(C)c3)c2C)cc1	-13%	.	34%	.	1%	-8%[59 µM]
O=C(O)C1C2C=CC(O2)C1C(=O)Nc1ccccc1C(F)(F)F (stereo not drawn)	-6%	-5	79µM*	-21%	79µM*	3.2µM*
CNC(=O)c1ccc(CN(C)C(=O)c2cccc(S(=O)(=O)N3CCc4ccccc4C3)c2)cc1	.	3	.	-7%	.	.
CN(C)CCCN(Cc1cc2cc3c(cc2[nH]c1=O)OCO3)C(=S)Nc1cccc(Cl)c1	-39%	5	-1%	-17%	?	50µM*
Oc1c(C(Nc2ccccn2)c2ccccn2)ccc2cccnc12 (stereo not drawn)	-113%	1	29%	-25%	-22%[11.4 µM]	32µM*
CCOc1cc(/C=C2\C(=N)N3N=C(C)SC3=NC2=O)ccc1OCCOc1cccc(OC)c1	-27%	-3	40%	0%	3%	11%
SMILES	BAZ2B inh	PI5P4K alpha inh	HP1b chromo inh	PLK1 PBD inh	JMJD2A Tudor inh	G9a block
Nc1sc(-c2ccccc2)cc1C(=O)O	?	.	.	.	.	-45%
Nc1cccc(C2=Nc3cccc4cccc(c34)N2)c1	-6%	-18	20%	-24%	-3%	25µM*
CCN(C(=O)COC(=O)CSc1ccc(C(N)=O)cc1[N+](=O)[O-])C1CCCCC1	-14%	2	34%	-12%	-13%	-2%
COc1ccc2nc(N3CCCCC3)c(C#N)cc2c1	i	5	i	-27%	435%	i
COCCN1CCc2c(C)nc3c(-c4ccc(OC)c(OC)c4)cnn3c21	-5%	-4	34%	-7%	-7%	79µM*
O=S(=O)(/N=C(/Sc1ccccc1)c1ccccc1)c1ccc(Cl)cc1	.	.	47%[57 µM]	.	-31%[57.1 µM]	.
O=C(c1ccc2c(c1)OCO2)N1CCN(c2ccccn2)CC1	4%	-9	?	21µM*	-20%[57.1 µM]	8%[59 µM]
Cc1ccccc1OCC(O)Cn1c(SC(C)C)nc2c1c(=O)[nH]c(=O)n2C (stereo not drawn)	-27%	.	-12%	30µM*	?	3.5µM*
COc1cc(C)ccc1OCCOCCOc1ccc(C)cc1[N+](=O)[O-]	-10%	14	22%	-3%	-13%	11%[59 µM]
Cc1ccc(NC(=O)c2cc3c(-c4ccccc4)nn(-c4ccccc4)c3s2)cc1	-2%	.	25%	.	-12%	-4%[59 µM]
O=C(Nc1nncs1)c1cccnc1Cl	-5%	-8	5%	-11%	-18%	1.4µM*
COc1ccc(NCc2cccn2-c2nnc(N3CCCCCC3)s2)cc1	-39%[57.1 µM]	.	?	.	45µM*	?
COc1ccc(CN(CCCN2CCOCC2)C(=O)Nc2ccccc2)cc1OC	-3%	.	13%	-12%	-25%	17%
COc1ccc(CN2CCC(C(=O)N(C)CCc3ccc(OC)c(OC)c3)CC2)c(OC)c1	?	7	?	-10%	7.9µM*	10µM*
CC(C)[C@H](NS(=O)(=O)c1ccccc1)C(=O)OCC(=O)NC(=O)NC1CCCCC1	.	4	9%	2%	-9%	.
Cc1nc2ccc(NC(=O)c3ccc4ccccc4n3)cc2s1	-1%	-12	36%	-3%	-16%	-37%
CCC(=O)Nc1c2c(nn1-c1ccc(C)cc1C)CSC2	-3%	.	23%	-8%	-13%	50µM*
CCOc1ccc(NC(C)=O)cc1	0%	3	21%	-5%	-7%	24%[21.5 µM]
Cn1ncc(C#N)c1/N=C/N1CCCCCC1	-2%	.	32%	-3%	-15%	?
CC(C)(C)S(=O)(=O)/C(C#N)=N/Nc1ccc(S(C)(=O)=O)cc1	-15%	12	3%	21µM*	-5%[11.4 µM]	-44%

Screening data deposited in PubChem by National Center for Advancing Translational Sciences (NCATS).
